Among all 220,000 compounds or so, about 800 (0.36%) were called active. The list comes from a sample in which actives are over-represented; it also holds similar structures and randomly drawn compounds. Unmarked numbers belong to inactive results.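 Rule for the calls: active = inhibition above about 50% (limit read from the data); inactive = the rest.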

The source of these data is PubChem BioAssay AID1236 (Emory University Molecular Libraries Screening Center, 2008).

This assay deals with calpain II (m-calpain), Sus scrofa. The experiment in a line: m-calpain protease activity blockers – biochemical, fluorogenic peptide substrate, 1536-well, primary screen (AID 1236). Conditions: purified calpain II, 30 min, at 16 µM, stronger effect = higher value.
For `CCc1ccc(Oc2nc([N+](=O)[O-])nn2C)cc1`, the inhibition is -6.47%.
Regarding `O=C(NCCNc1ccc([N+](=O)[O-])cc1)c1cccc2c(Br)cccc12`, the inhibition was -5.43%.
For `O=C(Nc1cccnc1)c1cc2cc(Br)ccc2oc1=O` the value was 52.9% (active); for `S=C(NCCc1ccccc1)Nc1ccccc1`, 16%.
As to `O=C(Oc1cccnc1)c1cc2ccccc2oc1=O`, the inhibition is -6.4%.
Next, `COc1cc(C(=O)NCc2ccc(-n3cccc3)cc2)cc(OC)c1OC`: 8.77%; `C/C(=N\OCC(=O)O)c1ccc(Cl)cc1`: 25.9%; `COC(=O)c1ccccc1NC(=O)C1CC(=O)N(c2ccc(OC)cc2)C1` (stereo not given): 4.97%.
For `Cc1ccc(NC2=C(Cl)C(=O)OC2OC(=O)c2ccccc2C)cc1` (stereo not given), the inhibition is 66.5% (active).
Take `COc1ccc(CN2CCN(Cc3cn(C)nc3-c3ccccc3)CC2CCO)c(C)c1C` (stereo not given): the inhibition is -24.9%.
For the molecule `COc1cc(/C=N/O)cc(Br)c1OCc1cccc(Cl)c1`, the inhibition is 56.7% (active).
Next, `Cc1ccc(Cl)cc1-c1ccc(/C=N/n2cnnc2)o1`: 4.96%.
For `NCCCCCC(=O)N/N=C/c1ccc2nccnc2c1` the value was -3.28%; for `Cc1ccc(N2CCN(/N=C/c3cccs3)CC2)cc1`, -29.6%; for `COc1ccc(C)cc1NC(=O)c1ccc(-c2ccc(C(C)=O)cc2)o1`, -135%.
Next, `O=c1cc(-c2ccccc2)nc(N2CCCCC2)[nH]1`: -13.8%; `O=C(c1ccccc1)N1CCN(c2ccc([N+](=O)[O-])c(NCc3ccco3)c2)CC1`: 54.3% (active).
With `Cc1cc(C)cc(C(=O)N(CCc2ccccc2)C2=CC3CCC(C2)N3C)c1` (stereo not given), the inhibition was -21.9%.
In the case of `O=[N+]([O-])c1ccc(N2CCN(S(=O)(=O)c3ccc4ccccc4c3)CC2)cc1NCc1ccco1`, the inhibition is -59%.
`C#CCSc1nnc(-c2sc3ccccc3c2Cl)o1`: the inhibition is 50.5% (active).
With `Cc1sc2nc(COC(=O)C(NC(=O)c3ccc(Cl)cc3Cl)C(C)C)[nH]c(=O)c2c1C` (stereo not given), the inhibition was -7.99%.
Turning to `FC(F)(F)c1nnc2ccc(N3CCN(c4ccccc4)CC3)nn12`, the inhibition is 8.02%.
As for `COc1ccc(-c2nnc3ccc(SCc4ccccc4)nn23)cc1`, the inhibition is -6.26%.
Consider `CC(C)Oc1ccc(Cc2n[nH]c(=S)n2Cc2ccccc2)cc1Cl`, for which the inhibition was 15.2%.
For `Clc1ccc(-c2nnc(SCc3nc4ccccc4s3)o2)cc1` the value was 8.94%.
Next, `N#CCCCn1c(O)c(N=NC(=O)C(O)c2ccccc2)c2ccccc21` (stereo not given): -3.6%; `COc1cc(-n2c(C)nc3cc(C(=O)NCc4ccco4)ccc32)cc(OC)c1OC`: 8.54%; `COc1ccc(C(=O)O/N=C(\N)Cc2ccc(Cl)cc2Cl)cc1OC`: 11.8%.
Next, `COc1ccc(C(=O)C2CCCN(C(=O)c3cc4nc(C)cc(C)n4n3)C2)cc1F` (stereo not given): -25.8%; `O=C(COC(=O)c1cnccn1)Nc1cccc2ccccc12`: -43.3%; `Cc1[nH]c2ccccc2c1/C=N\NC(=O)Cn1nnc(-c2ccccc2)n1`: 54.8% (active).
In the case of `CCC(=O)Nc1ccc(C(=O)N2CCN(C(=O)c3ccco3)CC2)cc1`, the inhibition was 50.8% (active).
Next, `S=c1[nH]nc(Nc2ccccc2)s1`: 31.7%; `O=C(Nc1ccc2c(c1)CCC2)c1cccc(S(=O)(=O)N2CCN(c3ccc(F)cc3)CC2)c1`: -32.9%; `O=C(CN1C2=NCCN2c2ccccc21)c1cccs1`: -7.58%.
Regarding `Cc1ccc(SCC(=O)c2sc(-c3ccccc3)nc2C)cc1`, the inhibition is 66.3% (active).
With `CC(C)(C)c1cc(C(=O)NN)n(Cc2ccc(Cl)cc2Cl)n1`, the inhibition is 17.2%.
Next, `Cc1cc(NC(=O)/C=C/C(=O)N(CC(=O)NC2CCCC2)c2ccc(F)cc2)no1`: 1.62%; `Cc1ccccc1C(=O)OC1OC(=O)C(Cl)=C1Nc1ccccc1` (stereo not given): -2.86%.
Next, `O=C(Nc1ccccc1Cl)O/N=C(/c1ccccc1)c1ccccn1`: -15.9%; `C=CCn1c(SCc2cccc(F)c2)nc2cc(C(=O)N3CCC(C(N)=O)CC3)ccc2c1=O`: -22.9%.
Next, `CC1=NN(c2ccccc2)C(=O)C1C(=O)c1ccc([N+](=O)[O-])cc1` (stereo not given): 2.01%.
`CC(C)CNC(=O)CC(c1ccccc1)c1c(O)ccc2ccccc12` (stereo not given): the inhibition was -74.9%.
Next, `CCNC(=O)N1c2ccccc2Sc2ccccc21`: -4.08%.
For `O=C(Nc1ccc2c(c1)CCC2)c1cccc(S(=O)(=O)Nc2ccccc2Cl)c1` the value was 55.1% (active).
For `CCOC(=O)c1cc2c(=O)n3ccccc3nc2n(CC(C)C)c1=NC(=O)c1c(-c2c(F)cccc2Cl)noc1C` the value was -60.6%.
Consider `CCNC(=S)N1CCN(C(=O)c2ccco2)CC1`, for which the inhibition was -6.94%.
On to `O=C1CCN(C(=O)Nc2ccccc2)N1`, for which the inhibition is 9.94%.
Turning to `COc1cc(N/C=C2\CC(=O)NC(C)=C2C#N)cc(OC)c1OC`, the inhibition is -145%.
Next, `Oc1c(Br)cc(/C=N/NC(=S)NCC2CCCO2)cc1Br` (stereo not given): -20.7%; `Cc1nn(Cc2ccc(F)cc2)c(C)c1NC(=O)c1cccnc1Cl`: 7.19%; `O=C(NC(=S)Nc1ccc(NC(=O)c2cccs2)cc1)c1ccc([N+](=O)[O-])cc1`: 9.92%.
Next, `O=C1Nc2ccc([N+](=O)[O-])cc2C1=Nc1cccc(CO)c1`: 21.2%; `COc1ccc(/C=C(\NC(=O)c2ccc(OCC(C)C)cc2)C(=O)OCc2ccco2)cc1`: 14.9%.
As for `COC(=O)c1sccc1NC(=O)CC1C(=O)NCCN1C(=O)Nc1ccc(F)cc1F` (stereo not given), the inhibition is -15.5%.
For the molecule `COc1cccc2cc(S(=O)(=O)c3ccc(C)cc3)/c(=N/NS(=O)(=O)c3ccc(C)cc3)oc12`, the inhibition is -24.9%.
Next, `Cc1ccsc1/C=C1\SC(N2CCOCC2)=NC1=O`: 15.5%; `CC(=O)c1ccc(NC(=O)N[C@@H](Cc2ccccc2)C(=O)O)cc1`: 5.25%.
Next, `COC/C=C/C1=CC2=CC(=O)C(C)(OC(=O)CCC(=O)OC)C(=O)C2=CO1` (stereo not given): -93.8%; `Cc1nc(-c2ccc(Cl)cc2)sc1C(=O)CBr`: 27.7%; `Cc1ccc(-n2ncc3c(Nc4cccc(C(=O)O)c4)ncnc32)cc1`: 10.2%.
Regarding `O=c1cc(N2CCCCC2)c(-c2ccccc2)nn1Cc1cccc(F)c1`, the inhibition is 55.9% (active).
In the case of `Cc1nc(NC2=NC(C(=O)Nc3ccc(Cl)cc3)CC(=O)N2)nc2ccccc12` (stereo not given), the inhibition is 6.9%.
With `COCCN(Cc1cc2cc3c(cc2nc1Cl)OCO3)C(=O)c1cccc(C)c1`, the inhibition was 24.9%.
`Nc1ccccc1Sc1ccc(C(F)(F)F)cc1[N+](=O)[O-]`: the inhibition is 87.2% (active).
For `O=C(c1ccc2c(c1)OCO2)N1CCN(C(=O)c2ccco2)CC1` the value was 14.3%; for `CC(C)(C)c1ccc(CCC2OCC(CN3CCOCC3)O2)cc1` (stereo not given), -40.5%; for `O=C(COC(=O)c1ccc(Cl)nc1)NCc1cccs1`, 13.2%.
For `CCOC(=O)c1ccc2c(c1)nc(C)n2CC` the value was 14.2%; for `CN(C(=O)CCn1c(=S)oc2ccccc21)C1CCCCC1`, 6.83%; for `COc1ccc(-c2cc(C3CCN(c4ncccc4[N+](=O)[O-])CC3)[nH]n2)cc1`, 10.5%.
For `Cn1c(=O)cc(OCC(=O)N2CCN(c3ccccc3F)CC2)c2ccccc21` the value was -13.2%.
Regarding `COc1ccc(C(=O)Nc2ccc(S(=O)(=O)Nc3onc(C)c3C)cc2)cc1OC`, the inhibition was 29.6%.
Take `CC1CC1C(=O)OCC(=O)c1c(N)n(C)c(=O)n(C)c1=O` (stereo not given): the inhibition is 3.06%.
For `CCOc1c(Cl)cc(/C=N/O)cc1OC` the value was -1.32%.
For `CC(=NCc1ccco1)c1c(C(F)(F)F)[nH]n(-c2nc3ccccc3s2)c1=O` the value was -91.3%; for `CC(C)C[C@H](NC(=O)[C@@H]1O[C@H]1C(=O)O)C(=O)NCCCCN=C(N)N`, 98.8% (active); for `Cc1cc(C(=O)OCC(=O)c2c(N)n(C)c(=O)n(C)c2=O)c(C)o1`, 32.4%.
For `C=CCn1c(-c2ccc(Cl)cc2)ccc(C#N)c1=O` the value was -6.13%; for `COc1cc(NC(=O)c2ccccc2NS(=O)(=O)c2ccc(Cl)s2)cc(OC)c1`, -32.1%; for `COc1ccc(C(=O)Nc2cc(C)ccc2NC(=O)COc2ccccc2)cc1`, 51.4% (active).
As for `CC(O)C(NS(=O)(=O)c1ccc(Cl)cc1)C(=O)OCc1cc([N+](=O)[O-])cc2c1OCOC2` (stereo not given), the inhibition is -6.26%.
With `Cc1nc2ccccc2c(C)c1C(=O)c1ccc(F)cc1`, the inhibition is -9.43%.
Next, `CN(C)CCCSc1ccccc1NC(=O)/C=C/c1ccccc1`: -17.5%; `O=C(OCC#CCSc1nnc(-c2ccncc2)o1)c1sc2ccccc2c1Cl`: 20.6%; `CC(=O)c1ccc(NC(=O)C2CC(=O)Nc3nc4ccccc4n32)cc1` (stereo not given): -19.9%.
For `Nc1ccc(Cl)c(S(=O)(=O)Nc2ccccc2Cl)c1` the value was -15%; for `CCn1c(/C=C/Nc2ccccc2)[n+](CC)c2ccc(C(=O)OCC(F)(F)F)cc21`, 52% (active).
Next, `Nc1c(Cl)cc(S(N)(=O)=O)cc1S(N)(=O)=O`: -2.3%; `O=C(Cn1nnc(-c2ccccc2)n1)N/N=C/c1ccc(-c2ccc(Cl)cc2)o1`: -60.4%; `COc1ccc(Cl)cc1C(=O)Nc1ccc(N(C)C(C)=O)cc1`: -12.6%.
With `Cn1c(N)c(C(=O)COC(=O)C23CC4CC(CC(C4)C2)C3)c(=O)n(C)c1=O`, the inhibition was 79.2% (active).
Next, `COc1ccccc1N1CCN(C(=O)CSc2ncnc3c2cnn3-c2ccc(C)c(C)c2)CC1`: -19.6%; `O=C(Nc1ccccc1C(F)(F)F)N1CCCC1c1cccnc1` (stereo not given): 3.9%; `COC(=O)Cn1c(O)c(N=NC(=O)OC)c2ccccc21`: -10.4%.

The inhibition is the drop in the measured response relative to a control, in per cent.
